Measurements as given in the supplement of paper PMC10849652.
The full data set covers some 7,900 targets. This sample favours those with a hit. About 0.6% of all pairs of compound and target were hits. Values without a mark were called inactive.

Tests used:
Experiment in all cases: log2 fold change, soluble protein after heating vs DMSO (PISA); higher = thermal stabilisation; K562 cells, 10 uM, 30 min; active = over 0.2 and 3.5 SD of the protein, either way, in both replicates (recomputed)
[1] = compound: Cc1ccc(NC(=O)c2ccc(CN3CC[C@H](N(C)C)C3)c(C(F)(F)F)c2)cc1Nc1nccc(-c2cncnc2)n1 [bafetinib]
Summary of the method: (§1)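 For each measurement, 10 μM compound was applied for 30 min to K562 cells at 2×10^6 cells/mL. Aliquots were heated for 3 min across 48°C-58°C, pooled, and extracted in PBS with 0.5% NP-40 at 4°C; the supernatant after 21,000xg for 90 min was soluble protein. This was quantified by TMTpro 16plex LC-MS/MS with channel sums equalised, and thermal stability was reported relative to control samples from duplicates, on a log2 fold-change scale.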

[2] = compound: Cc1cccc(CC(=O)N2CCc3c2ccc(-c2cn(C)c4ncnc(N)c24)c3F)n1
Summary of the method: as §1

[3] = compound: Cc1cn(-c2cc(NC(=O)c3ccc(C)c(Nc4nccc(-c5cccnc5)n4)c3)cc(C(F)(F)F)c2)cn1 [nilotinib]
Summary of the method: as §1

[4] = compound: Cc1nc(Nc2n[nH]c3c2CN(C(=O)N[C@H](CN(C)C)c2ccccc2)C3(C)C)c2sccc2n1
Summary of the method: as §1

[5] = compound: Cc1nc(Nc2ncc(C(=O)Nc3c(C)cccc3Cl)s2)cc(N2CCN(CCO)CC2)n1 [dasatinib]
Summary of the method: as §1

[6] = compound: Cc1ncc(-c2ccnc(Nc3ccc(S(C)(=O)=O)cc3)n2)n1C(C)C
Summary of the method: as §1

[7] = compound: Cn1cc(-c2ccc3c(c2)CCN3C(=O)Cc2cccc(C(F)(F)F)c2)c2c(N)ncnc21
Summary of the method: as §1

[8] = compound: Cn1cc(-c2ccc3nnc(C(F)(F)c4ccc5ncccc5c4)n3n2)cn1
Summary of the method: as §1

[9] = compound: Cn1cncc1[C@@](N)(c1ccc(Cl)cc1)c1ccc2c(c1)c(-c1cccc(Cl)c1)cc(=O)n2C [tipifarnib]
Summary of the method: as §1

[10] = compound: FC(F)(F)c1ccc(/C=C/c2nc(COc3ccc(CCCCn4ccnn4)cc3)co2)cc1 [mubritinib]
Summary of the method: as §1

[11] = compound: NC(=O)Nc1cc(-c2cccc(F)c2)sc1C(=O)N[C@H]1CCCNC1
Summary of the method: as §1

[12] = compound: NC(=O)c1cnc(N[C@@H]2CCCC[C@@H]2N)nc1Nc1cccc(-n2nccn2)c1
Summary of the method: as §1

[13] = compound: NC1(c2ccc(-c3nc4ccn5c(=O)[nH]nc5c4cc3-c3ccccc3)cc2)CCC1
Summary of the method: as §1

[14] = compound: NCC(=O)Nc1ccc(-n2nc(C(F)(F)F)cc2-c2ccc3c(ccc4ccccc43)c2)cc1
Summary of the method: as §1

[15] = compound: Nc1ccccc1NC(=O)c1ccc(CNC(=O)OCc2cccnc2)cc1 [entinostat]
Summary of the method: as §1

[16] = compound: O=C(CCCCCCC(=O)Nc1ccccc1)NO [vorinostat]
Summary of the method: as §1

[17] = compound: O=C(CCCCCCNC(=O)c1cnc(N(c2ccccc2)c2ccccc2Cl)nc1)NO [citarinostat]
Summary of the method: as §1

[18] = compound: O=C(O)c1ccc2c(c1)nc(Nc1cccc(Cl)c1)c1ccncc12 [silmitasertib]
Summary of the method: as §1

[19] = compound: O=C1NC(=O)C(c2cnc3ccccn23)=C1c1cn2c3c(cc(F)cc13)CN(C(=O)N1CCCCC1)CC2
Summary of the method: as §1

[20] = compound: c1cc(OCCN2CCCCC2)cc(-c2n[nH]c3ccc(-c4nnc[nH]4)cc23)c1
Summary of the method: as §1

Chain of UniProt Q93050 (Q93050 whole entry, looked up): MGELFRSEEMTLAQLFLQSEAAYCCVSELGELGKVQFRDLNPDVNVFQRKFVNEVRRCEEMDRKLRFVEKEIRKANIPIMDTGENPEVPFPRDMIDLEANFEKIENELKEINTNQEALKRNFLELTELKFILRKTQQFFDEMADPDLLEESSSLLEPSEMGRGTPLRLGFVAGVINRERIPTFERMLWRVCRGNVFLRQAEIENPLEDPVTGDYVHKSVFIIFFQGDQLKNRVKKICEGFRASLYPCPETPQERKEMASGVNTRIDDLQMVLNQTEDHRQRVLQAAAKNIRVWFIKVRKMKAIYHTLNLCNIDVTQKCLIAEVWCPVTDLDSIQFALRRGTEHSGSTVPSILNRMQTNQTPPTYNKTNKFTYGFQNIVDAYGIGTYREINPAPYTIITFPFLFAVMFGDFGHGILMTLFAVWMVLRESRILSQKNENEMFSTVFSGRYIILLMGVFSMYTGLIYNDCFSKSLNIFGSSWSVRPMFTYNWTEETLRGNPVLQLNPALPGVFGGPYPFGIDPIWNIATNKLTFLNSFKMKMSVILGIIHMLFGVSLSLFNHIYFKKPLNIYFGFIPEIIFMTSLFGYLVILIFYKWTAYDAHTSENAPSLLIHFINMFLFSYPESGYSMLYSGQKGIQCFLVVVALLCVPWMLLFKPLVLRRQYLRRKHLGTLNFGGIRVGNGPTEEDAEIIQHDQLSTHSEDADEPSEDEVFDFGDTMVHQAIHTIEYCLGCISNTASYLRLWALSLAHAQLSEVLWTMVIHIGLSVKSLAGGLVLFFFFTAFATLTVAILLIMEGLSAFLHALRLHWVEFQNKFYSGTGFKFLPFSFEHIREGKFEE
Chain of UniProt P11310 (P11310 whole entry, looked up): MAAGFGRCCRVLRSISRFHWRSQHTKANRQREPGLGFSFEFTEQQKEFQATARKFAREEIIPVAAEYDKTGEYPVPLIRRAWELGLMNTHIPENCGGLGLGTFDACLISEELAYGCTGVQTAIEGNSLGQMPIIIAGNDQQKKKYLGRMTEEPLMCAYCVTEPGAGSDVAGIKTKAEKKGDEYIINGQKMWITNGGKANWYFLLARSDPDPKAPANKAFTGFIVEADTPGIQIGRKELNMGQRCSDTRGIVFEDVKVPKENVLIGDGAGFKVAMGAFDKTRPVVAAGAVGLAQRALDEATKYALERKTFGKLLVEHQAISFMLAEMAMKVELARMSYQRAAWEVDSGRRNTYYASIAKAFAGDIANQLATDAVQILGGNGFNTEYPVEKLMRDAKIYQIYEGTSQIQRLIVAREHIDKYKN
Chain of UniProt Q8IUR7 (Q8IUR7 whole entry, looked up): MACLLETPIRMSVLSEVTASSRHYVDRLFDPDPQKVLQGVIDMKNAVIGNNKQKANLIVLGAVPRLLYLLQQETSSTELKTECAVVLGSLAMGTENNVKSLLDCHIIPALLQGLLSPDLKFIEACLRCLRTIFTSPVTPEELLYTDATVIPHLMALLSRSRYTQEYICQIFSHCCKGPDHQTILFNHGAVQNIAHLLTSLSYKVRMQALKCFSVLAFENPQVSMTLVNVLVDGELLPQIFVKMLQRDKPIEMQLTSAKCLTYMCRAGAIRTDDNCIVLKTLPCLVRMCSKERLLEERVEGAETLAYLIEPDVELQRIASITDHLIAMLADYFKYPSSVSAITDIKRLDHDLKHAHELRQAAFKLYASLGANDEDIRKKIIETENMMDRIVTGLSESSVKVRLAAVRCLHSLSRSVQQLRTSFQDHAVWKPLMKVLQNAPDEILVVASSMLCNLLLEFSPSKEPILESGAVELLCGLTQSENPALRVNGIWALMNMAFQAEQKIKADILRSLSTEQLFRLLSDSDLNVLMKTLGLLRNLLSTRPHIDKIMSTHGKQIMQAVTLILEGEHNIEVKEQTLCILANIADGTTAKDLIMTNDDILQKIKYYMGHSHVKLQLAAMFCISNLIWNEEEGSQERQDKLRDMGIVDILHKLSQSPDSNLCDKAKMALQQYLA
Chain of UniProt P56211 (P56211 whole entry, looked up): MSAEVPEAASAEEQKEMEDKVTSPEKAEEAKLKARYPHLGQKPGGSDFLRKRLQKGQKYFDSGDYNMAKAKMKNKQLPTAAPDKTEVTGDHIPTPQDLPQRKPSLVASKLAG
Chain of UniProt Q15057 (Q15057 whole entry, looked up): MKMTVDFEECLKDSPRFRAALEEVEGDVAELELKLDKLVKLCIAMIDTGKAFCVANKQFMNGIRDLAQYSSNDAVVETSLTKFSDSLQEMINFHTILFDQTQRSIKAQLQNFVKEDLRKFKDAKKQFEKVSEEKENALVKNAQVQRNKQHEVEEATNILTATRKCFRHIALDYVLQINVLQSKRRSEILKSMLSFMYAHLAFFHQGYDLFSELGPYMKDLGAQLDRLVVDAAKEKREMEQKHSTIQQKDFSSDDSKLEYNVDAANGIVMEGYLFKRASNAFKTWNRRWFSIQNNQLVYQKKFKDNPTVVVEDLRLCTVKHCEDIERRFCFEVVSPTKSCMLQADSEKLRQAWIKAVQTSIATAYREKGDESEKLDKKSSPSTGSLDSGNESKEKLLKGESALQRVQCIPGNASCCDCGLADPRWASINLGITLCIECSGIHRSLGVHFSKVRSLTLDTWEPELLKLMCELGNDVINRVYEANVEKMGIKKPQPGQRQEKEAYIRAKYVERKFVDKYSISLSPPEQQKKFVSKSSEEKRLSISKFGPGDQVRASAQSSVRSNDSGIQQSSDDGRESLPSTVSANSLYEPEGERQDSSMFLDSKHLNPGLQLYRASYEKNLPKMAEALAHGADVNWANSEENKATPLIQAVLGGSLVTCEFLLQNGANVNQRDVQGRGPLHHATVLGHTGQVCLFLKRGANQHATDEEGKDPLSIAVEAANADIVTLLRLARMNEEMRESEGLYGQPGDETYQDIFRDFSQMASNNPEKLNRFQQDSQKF
Chain of UniProt P49748 (P49748 whole entry, looked up): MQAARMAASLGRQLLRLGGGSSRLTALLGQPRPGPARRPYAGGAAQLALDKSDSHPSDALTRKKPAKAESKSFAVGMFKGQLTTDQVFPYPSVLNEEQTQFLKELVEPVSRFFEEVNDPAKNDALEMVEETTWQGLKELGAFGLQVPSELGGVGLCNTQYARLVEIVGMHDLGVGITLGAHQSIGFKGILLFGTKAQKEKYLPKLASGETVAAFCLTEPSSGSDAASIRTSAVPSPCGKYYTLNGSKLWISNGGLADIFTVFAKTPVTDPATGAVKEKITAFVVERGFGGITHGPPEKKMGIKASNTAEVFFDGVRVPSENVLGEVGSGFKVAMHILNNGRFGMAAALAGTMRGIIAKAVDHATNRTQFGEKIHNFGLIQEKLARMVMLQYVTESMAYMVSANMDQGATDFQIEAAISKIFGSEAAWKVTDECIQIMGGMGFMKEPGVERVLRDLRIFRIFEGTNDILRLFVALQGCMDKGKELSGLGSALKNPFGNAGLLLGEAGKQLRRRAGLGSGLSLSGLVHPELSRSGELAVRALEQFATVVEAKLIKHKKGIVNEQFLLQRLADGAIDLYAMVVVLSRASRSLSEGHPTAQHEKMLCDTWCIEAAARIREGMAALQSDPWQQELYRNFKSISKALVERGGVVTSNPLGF
Chain of UniProt P36405 (P36405 whole entry, looked up): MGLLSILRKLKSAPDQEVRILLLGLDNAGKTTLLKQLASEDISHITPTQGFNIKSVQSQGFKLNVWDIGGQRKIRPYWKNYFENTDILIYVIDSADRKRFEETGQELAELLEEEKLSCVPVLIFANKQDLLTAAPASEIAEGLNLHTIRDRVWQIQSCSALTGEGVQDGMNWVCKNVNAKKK
Chain of UniProt P31751 (P31751 whole entry, looked up): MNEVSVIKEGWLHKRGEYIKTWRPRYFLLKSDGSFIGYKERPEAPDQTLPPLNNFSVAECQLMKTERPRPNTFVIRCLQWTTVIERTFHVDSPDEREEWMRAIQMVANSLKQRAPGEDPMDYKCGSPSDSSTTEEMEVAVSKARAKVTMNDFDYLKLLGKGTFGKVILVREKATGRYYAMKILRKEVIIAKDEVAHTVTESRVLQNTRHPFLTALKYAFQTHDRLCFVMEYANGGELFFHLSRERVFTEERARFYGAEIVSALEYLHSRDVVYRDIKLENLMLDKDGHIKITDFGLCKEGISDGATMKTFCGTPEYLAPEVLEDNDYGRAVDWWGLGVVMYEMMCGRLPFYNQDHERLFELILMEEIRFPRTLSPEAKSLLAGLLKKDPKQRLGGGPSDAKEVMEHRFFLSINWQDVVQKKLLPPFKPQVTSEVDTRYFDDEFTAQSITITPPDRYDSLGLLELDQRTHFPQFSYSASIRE
Chain of UniProt O00116 (O00116 whole entry, looked up): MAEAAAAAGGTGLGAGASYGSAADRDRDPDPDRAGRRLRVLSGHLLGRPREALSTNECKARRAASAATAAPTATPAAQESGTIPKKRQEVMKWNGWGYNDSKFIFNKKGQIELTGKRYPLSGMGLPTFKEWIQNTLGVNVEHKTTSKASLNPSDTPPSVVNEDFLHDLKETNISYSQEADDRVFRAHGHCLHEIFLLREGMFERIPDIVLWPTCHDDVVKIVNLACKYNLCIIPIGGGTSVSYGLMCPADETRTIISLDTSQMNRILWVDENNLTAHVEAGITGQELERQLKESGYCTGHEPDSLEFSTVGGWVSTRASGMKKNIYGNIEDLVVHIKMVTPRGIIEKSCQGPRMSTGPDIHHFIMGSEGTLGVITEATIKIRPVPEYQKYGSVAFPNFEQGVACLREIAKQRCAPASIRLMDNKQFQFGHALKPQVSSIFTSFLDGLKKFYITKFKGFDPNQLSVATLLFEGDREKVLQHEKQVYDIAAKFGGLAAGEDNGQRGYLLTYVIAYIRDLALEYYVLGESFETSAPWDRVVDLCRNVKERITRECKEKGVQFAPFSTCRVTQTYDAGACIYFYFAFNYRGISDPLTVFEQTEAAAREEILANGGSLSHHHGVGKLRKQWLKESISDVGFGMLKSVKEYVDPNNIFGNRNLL
Chain of UniProt P55957 (P55957 whole entry, looked up): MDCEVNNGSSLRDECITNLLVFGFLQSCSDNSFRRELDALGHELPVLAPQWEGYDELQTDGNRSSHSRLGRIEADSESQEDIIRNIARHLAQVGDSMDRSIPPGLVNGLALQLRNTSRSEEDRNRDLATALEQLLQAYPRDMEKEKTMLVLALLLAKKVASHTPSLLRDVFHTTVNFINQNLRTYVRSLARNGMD

Target	log2 fold change [1]	log2 fold change [2]	log2 fold change [3]	log2 fold change [4]	log2 fold change [5]	log2 fold change [6]	log2 fold change [7]	log2 fold change [8]	log2 fold change [9]	log2 fold change [10]	log2 fold change [11]	log2 fold change [12]	log2 fold change [13]	log2 fold change [14]	log2 fold change [15]	log2 fold change [16]	log2 fold change [17]	log2 fold change [18]	log2 fold change [19]	log2 fold change [20]
ACAP2 (UniProt Q15057)	0.093	0.052	-0.006	-0.05	-0.04	0.051	-0.073	-0.051	-0.097	0.016	-0.016	-0.075	0.026	-0.035	0.005	0	0.029	-0.007	-0.078	0.045
ACO2 (UniProt Q99798)	0.021	-0.025	-0.02	0.013	-0.118	-0.013	0.043	-0.016	-0.064	-0.522 (active)	0.017	-0.04	-0.142	-0.012	0.039	0.023	0.057	0.001	-0.058	-0.042
ATP6V0A1 (UniProt Q93050)	-0.078	–	–	–	–	–	–	–	–	–	–	–	–	–	–	–	–	–	–	–
ACSL3 (UniProt O95573)	-0.066	0.042	-0.086	-0.048	-0.06	0.011	0.029	0.075	-0.042	0	0.009	-0.041	-0.095	-0.042	0.047	0.049	0.047	0.074	-0.045	0.028
AGPS (UniProt O00116)	-0.068	0.025	0.039	-0.012	-0.023	0.006	0.09	0.01	0.032	0.112	-0.013	0.007	-0.112	0	0.023	0.045	0.058	0.011	-0.107	-0.011
ARMC8 (UniProt Q8IUR7)	0.021	-0.026	-0.036	0.038	-0.082	-0.008	-0.019	-0.112	0.007	-0.053	-0.044	0.017	-0.087	0.002	-0.031	-0.031	0.057	0.058	0.026	-0.028
ACADVL isoform 3 (UniProt P49748)	-0.093	0	0.032	0.02	-0.016	-0.007	0.022	0.026	-0.01	0.071	-0.025	-0.036	-0.021	-0.032	0	-0.019	0.043	-0.015	-0.014	-0.028
ATAD3A isoform 2 (UniProt Q9NVI7)	-0.104	0.035	-0.141	-0.053	-0.094	0	-0.082	-0.101	0.097	-0.215	0.011	-0.088	-0.128	-0.088	0.053	0.123	0.076	0.051	0.12	-0.127
AKT2 (UniProt P31751)	0.021	0.049	-0.037	-0.144	-0.145	-0.108	0.019	-0.034	-0.185	0.037	-0.008	-0.266 (active)	1.18 (active)	-0.051	0.085	0.022	0.077	-0.026	-0.017	-0.013
ATP12A isoform 2 (UniProt P54707)	0.026	0.011	0.02	-0.007	0.022	0.007	0.066	0.04	0.016	0.018	-0.115	0.049	0.075	0.003	-0.072	-0.035	-0.033	-0.033	-0.032	-0.037
ATP6V0A1 isoform 3 (UniProt Q93050)	-0.12	0.153	-0.026	-0.029	0.018	-0.079	-0.097	-0.098	0.038	-0.026	-0.051	-0.207	-0.184	0.008	0.083	0.062	0.109	0.102	0.019	-0.112
ACADM isoform 2 (UniProt P11310)	-0.073	0.002	-0.013	0.025	-0.054	-0.002	0.039	0.024	0.012	0.016	-0.044	0.01	-0.024	0.029	-0.019	-0.007	0.037	-0.032	-0.101	0.009
ARL3 (UniProt P36405)	-0.024	-0.029	0.011	0.006	0.001	-0.003	0.022	-0.018	-0.034	0.029	0.02	-0.005	-0.051	0.006	-0.024	-0.013	0.05	0	-0.001	-0.022
ALDH2 (UniProt P05091)	0.009	-0.02	0.006	-0.016	-0.034	0.019	0.072	0.059	-0.005	0.07	0.012	-0.039	-0.046	-0.016	-0.007	0.216 (active)	0.043	-0.038	-0.001	-0.023
ARPP19 (UniProt P56211)	-0.057	0.005	0.02	-0.041	0.045	-0.004	0.033	-0.022	-0.055	0.002	-0.049	-0.075	-0.019	0.046	0.027	-0.038	0.1	0	0.026	-0.051
ABHD16A (UniProt O95870)	0.132	-0.056	0.177	0.055	0.029	-0.058	0.087	-0.075	-0.01	0.071	-0.026	0.026	0.113	0.049	-0.02	0.055	0.026	-0.022	0.005	0.008
BID isoform 2 (UniProt P55957)	-0.035	-0.071	0.019	-0.006	0.018	0.005	0.038	0.007	-0.079	0.044	0.032	0.019	-0.037	0.052	-0.018	-0.039	0.006	-0.008	0.042	0.005
